# Data: PubChem BioAssay (Tox21)
# Records with an inconclusive call do not appear. A number with no mark means an inactive call. The source made the active and inactive calls. Calls follow the shape of the dose curve; as a rule, active = well fitted activation curve with a large enough effect in the repeat runs; inconclusive = weak or mixed curves; inactive = no such curve, though single readings can be large or run the other way.
# Target: Aryl hydrocarbon receptor (Homo sapiens) (UniProt P35869)
# Sequence (P35869 whole entry, looked up): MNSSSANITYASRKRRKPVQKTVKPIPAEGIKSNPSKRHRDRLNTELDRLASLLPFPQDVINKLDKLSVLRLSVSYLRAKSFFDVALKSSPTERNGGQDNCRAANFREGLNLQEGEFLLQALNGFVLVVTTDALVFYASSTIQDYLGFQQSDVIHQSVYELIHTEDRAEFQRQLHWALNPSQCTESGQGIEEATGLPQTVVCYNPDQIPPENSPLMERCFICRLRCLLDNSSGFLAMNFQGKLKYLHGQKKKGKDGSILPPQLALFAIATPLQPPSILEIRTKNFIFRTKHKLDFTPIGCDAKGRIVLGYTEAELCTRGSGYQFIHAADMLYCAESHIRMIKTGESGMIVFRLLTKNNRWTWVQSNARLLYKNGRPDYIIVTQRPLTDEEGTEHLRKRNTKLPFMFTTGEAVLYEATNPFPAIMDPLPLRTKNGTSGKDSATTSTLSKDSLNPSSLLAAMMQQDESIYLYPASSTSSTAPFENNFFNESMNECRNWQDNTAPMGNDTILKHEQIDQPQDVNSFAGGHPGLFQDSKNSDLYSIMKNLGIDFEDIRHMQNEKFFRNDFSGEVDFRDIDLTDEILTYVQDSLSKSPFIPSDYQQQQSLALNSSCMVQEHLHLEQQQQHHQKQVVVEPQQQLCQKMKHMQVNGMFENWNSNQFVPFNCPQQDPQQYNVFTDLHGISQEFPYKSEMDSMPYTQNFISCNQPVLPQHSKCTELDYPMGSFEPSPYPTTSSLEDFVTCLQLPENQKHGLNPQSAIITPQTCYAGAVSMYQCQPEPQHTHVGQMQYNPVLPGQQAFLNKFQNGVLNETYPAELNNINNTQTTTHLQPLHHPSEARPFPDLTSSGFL
# Assay: qHTS assay to identify small molecule that activate the aryl hydrocarbon receptor (AhR) signaling pathway (AID 743085); also: nearly all actives have a fitted effect of over 15% in size;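 as to activation: HG2L7.5c1 human HepG2 liver cells with stably integrated DRE-driven firefly reporter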
# Details: HepG2 AhR-luc (HG2L7.5c1), luciferase, 24 h; series mostly up to 70.3 µM; activation: at the top concentration
# Text: U.S. Tox21 Program National Center for Advancing Translational Sciences [NCATS] NIH Chemical Genomics Center [NCGC] U.S. Environmental Protection Agency [EPA] National Institutes of Environmental Health Sciences [NIEHS] National Toxicology Program [NTP] U.S. Food and Drug Administration [FDA] Tox21 Assay overview: The Aryl hydrocarbon Receptor (AhR), a member of the family of basic helix-loop-helix transcription factors, is crucial to adaptive responses to environmental changes. AhR mediates cellular responses to environmental pollutants such as aromatic hydrocarbons through induction of phase I and II enzymes but also interacts with other nuclear receptor signaling pathways. A cell based HepG2-AhR-luc assay (HG2L7.5c1 cell line, developed by Dr. Michael S. Denison, University of California at Davis, was used to assess the activation of AhR. HepG2 (human hepatocellular carcinoma) cells were stably transfected with an Ah receptor-responsive firefly luciferase reporter gene plasmid containing 20 dioxin responsive elements and luciferase reporter gene. Increased luciferase activity can be used to identify the compounds that induce AhR activation.
# Tox21 Assay Protocol Summary: 4000 cells in 5 uL/well were dispensed into white wall/solid bottom 1536-well plates using a Multidrop Combi (Thermo Fisher Scientific Inc., Waltham, MA) dispenser. After the assay plates were incubated at 37C for 5 h, 23 nL of compound or DMSO vehicle was transferred to the assay plates by a pintool station (Kalypsys, San Diego, CA). The plates were incubated at 37C for 24 hr. After 1 ul/well of CellTiter-Fluor reagent (Promega, Madison, WI) was added into the assay plates using a Flying Reagent Dispenser (FRD) (Aurora Discovery, CA), the assay plates were incubated at 37C for 30 min. The fluorescence intensity in the plates was measured using a ViewLux plate reader (PerkinElmer, Shelton, CT), followed by the addition of 4 uL of ONE-Glo Luciferase Assay reagent (Promega) using an FRD (Aurora Discovery). After the assay plates were incubated at room temperature for 30 min, luminescence intensity was measured using a ViewLux plate reader (Perkin Elmer).
# % is scaled to controls: 0 for no effect and ±100 for the full control effect; potency is read from the fitted curve at half-maximal effect.
SMILES,Potency,activation
CC1=C(C/C=C(\C)CCC[C@H](C)CCC[C@H](C)CCCC(C)C)C(=O)c2ccccc2C1=O,26.6 µM (active),
CC(C)C1CCC(O)CC1 (stereo not given),,-0.92%
CCCCCCCCCCOc1cc2c(=O)c(C(=O)OCC)c[nH]c2cc1OCC,,0.304%
Nc1ccncc1N,2.66 µM (active),
C[C@H]1[C@H](NC(=O)/C(=N/OC(C)(C)C(=O)O)c2csc(N)n2)C(=O)N1S(=O)(=O)O (stereo in doubt),,-0.404% [at 32.5 µM]
CC(C)(N)C#N,,3.55% [at 95 µM]
O=C(O)CCSCCC(=O)O,,-0.255%
CC(C)[C@H]1CC[C@@H](C)CC1=O,,-0.4%
C=CCOCC(O)CO (stereo not given),,-0.136%
COc1ccccc1OCC1CNC(=O)O1 (stereo not given),,0.82%
CO[C@@]1(NC(=O)C(C(=O)O)c2ccc(O)cc2)C(=O)N2C(C(=O)O)=C(CSc3nnnn3C)CO[C@@H]21 (stereo not given in full),,-0.129% [at 32.5 µM]
CCCCCCCCCCCCSC,,-0.566%
CCN1C=CN(C)C1C (stereo not given),,4.43% [at 95 µM]
Cc1cccc(C)c1NC(=O)CC12CCCN1CCC2,,-0.793%
CC(=O)O[C@@]12CO[C@@H]1C[C@H](O)[C@@]1(C)C(=O)[C@H](O)C3=C(C)[C@@H](OC(=O)[C@H](O)[C@@H](NC(=O)OC(C)(C)C)c4ccccc4)C[C@@](O)([C@@H](OC(=O)c4ccccc4)[C@H]21)C3(C)C,inactive,
CCOCC(C)O (stereo not given),,1.08%
O=C(c1ccccc1O)c1ccccc1O,,7.4%
CCCCc1nc(Cl)c(CO)n1Cc1ccc(-c2ccccc2-c2nn[nH]n2)cc1,,-0.35%
O=CN(CCO)CCO,,-0.956%
[K+],,-0.0148%

SMILES,Potency,activation
[O-][n+]1cccc(CO)c1,,-0.674%
N[C@H](C(=O)O)[C@@H](O)c1ccc(O)c(O)c1,,3.56%
CC1=CCC(O)(C(C)C)CC1 (stereo not given),,-1.13%
Cc1ccc(C(=O)Nc2ccc(S(=O)(=O)O)c3cc(S(=O)(=O)O)cc(S(=O)(=O)O)c23)cc1NC(=O)c1cccc(NC(=O)Nc2cccc(C(=O)Nc3cc(C(=O)Nc4ccc(S(=O)(=O)O)c5cc(S(=O)(=O)O)cc(S(=O)(=O)O)c45)ccc3C)c2)c1,,6.3%
NC(=O)Cc1cccc2ccccc12,,-2.42%
Cc1ccccc1N=C(N)N=C(N)N,,4.71%
O=S(=O)(O)c1cccc(S(=O)(=O)O)c1,,2.24%
C[C@H]1C[C@H]2[C@@H]3CCC4=CC(=O)C=C[C@]4(C)[C@H]3C(=O)C[C@]2(C)[C@@]1(O)C(=O)CO,,-0.153%
CN(C)C(=O)Oc1cccc([N+](C)(C)C)c1,,-0.0801%
CC(=O)c1cnccn1,,3.84% [at 95 µM]
C[N+]1(CC2COC(c3ccccc3)(c3ccccc3)O2)CCCCC1 (stereo not given),,0.657%
CNC(=O)Nc1ccc(Cl)c(Cl)c1,54.5 µM (active),
Nc1ccccn1,,6.11%
Cc1ccc(C(=O)c2ccc(CC(=O)O)n2C)cc1,,0.327% [at 32.5 µM]
O=C(O)Cc1csc(-c2ccc(Cl)cc2)n1,,0.555%
CC[C@H]1OC(=O)[C@H](C)[C@@H](O[C@H]2C[C@@](C)(OC)[C@@H](O)[C@H](C)O2)[C@H](C)[C@@H](O[C@@H]2O[C@H](C)C[C@H](N(C)C)[C@H]2O)[C@](C)(OC)C[C@@H](C)C(=O)[C@H](C)[C@@H](O)[C@]1(C)O,inactive,
CCOC(=O)COc1cc(-n2ncc(C(F)(F)F)c(C)c2=O)c(F)cc1Cl,,-0.21%
CC12CCC(C(=O)C1=O)C2(C)C (stereo not given),,0.0125% [at 95 µM]
C[C@@H]1CCC[C@H](C)N1,,-0.614% [at 32.5 µM]
O=C(O)CNC(=O)c1ccccc1,,-0.321%
